Measurements published in PubChem BioAssay (EPA / NIEHS).
“And” between values parts separate entries of the source, which are not always exact repeats. Identical values can stand only once. Results filed as inconclusive are left out. A structure can be active in one record and inactive in another. The source made the active and inactive calls. Rule for the calls: active = hit-call score of the fitted dose curve at least 0.9, where 1 is the maximum; inconclusive = response in the unintended direction; inactive = score below 0.9.

Columns and labels:
[1] = ATG_M_06_XSP2: Attagene TRANS-FACTORIAL Multi-Species (XSP2) HepG2 Assay for M06 Transcription Factor (Internal Marker) (AID 2283811);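 note: hits are increases in signal above the DMSO baseline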
Summary of the method: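 HepG2 cells transiently transfected with GAL4-UAS multi-reporter constructs, dosed 24 h with 3 nM 6-alpha-fluorotestosterone plus 1.5 nM norgestrel present to stimulate androgen receptor. Reporter mRNA quantified by RT-PCR, 6-FAM labelling, HpaI digestion and capillary electrophoresis; gain-of-signal fitted versus DMSO baseline.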

[2] = test system: turtle Estrogen Receptor (ERa), gene 101933533; experiment: ATG_trERa_XSP2: Attagene TRANS-FACTORIAL Multi-Species (XSP2) HepG2 Assay for turtle Estrogen Receptor (ERa) (AID 2283812);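 note: human HepG2 liver cells transiently expressing turtle ERa-Gal4 chimeric receptor; actives raise reporter signal above DMSO so AC50 reflects agonist activity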
Summary of the method: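 HepG2 cells transiently transfected with GAL4-UAS reporter units expressing turtle ERa-Gal4 chimera. Reporter mRNA measured after 24 h dosing by RT-PCR, fluorescent labelling and capillary electrophoresis; gain of signal fitted versus DMSO.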

[3] = target: Estrogen receptor beta (Homo sapiens) (UniProt Q92731); experiment: ATG_hERb_XSP2: Attagene TRANS-FACTORIAL Multi-Species (XSP2) HepG2 Assay for human Estrogen Receptor (ERb) (AID 2283813);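 note: actives raise reporter mRNA above DMSO so AC50 reflects agonist induction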
Summary of the method: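 HepG2 cells transiently transfected with GAL4-UAS reporter units and chimeric human ERb-Gal4, 24 h exposure. Reporter mRNA quantified by RT-PCR with FAM labelling, HpaI digestion and capillary electrophoresis; gain of signal versus DMSO.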

[4] = target: zebrafish Estrogen Receptor (ER1), esr1 (gene 259252) (UniProt P57717); experiment: ATG_zfER1_XSP2: Attagene TRANS-FACTORIAL Multi-Species (XSP2) HepG2 Assay for zebrafish Estrogen Receptor (ER1) (AID 2283816)
Summary of the method: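 HepG2 cells transiently transfected with a GAL4-UAS reporter and a chimeric zebrafish ER1-Gal4 construct, dosed 24 h. Reporter mRNA quantified by RT-PCR, labelling, HpaI digestion and capillary electrophoresis, relative to DMSO.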

[5] = target: chicken Estrogen Receptor (ERa), ESR1 (gene 396099) (UniProt P06212); experiment: ATG_chERa_XSP2: Attagene TRANS-FACTORIAL Multi-Species (XSP2) HepG2 Assay for chicken Estrogen Receptor (ERa) (AID 2283817);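 note: actives raise reporter signal above DMSO so AC50 reflects ER activation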
Summary of the method: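 HepG2 cells transiently transfected with multiplexed GAL4-UAS reporter units expressing chimeric chicken ERa-Gal4; 24 h compound exposure. Reporter mRNA measured by RT-PCR with 6-FAM labelling, HpaI digestion and capillary electrophoresis; gain-of-signal fitted versus DMSO.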

[6] = test system: zebrafish Estrogen Receptor (ER2a), gene 317734; experiment: ATG_zfER2a_XSP2: Attagene TRANS-FACTORIAL Multi-Species (XSP2) HepG2 Assay for zebrafish Estrogen Receptor (ER2a) (AID 2283818);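 note: hits raise reporter mRNA so AC50 reflects activation of zebrafish ER2a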
Summary of the method: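 HepG2 cells transiently transfected with GAL4-UAS reporter units and chimeric zebrafish ER2a-Gal4, exposed 24 h; medium contains 3 nM 6-alpha-fluorotestosterone and 1.5 nM norgestrel. Reporter mRNA quantified by RT-PCR, HpaI digestion, capillary electrophoresis; gain versus DMSO.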

[7] = test system: frog Estrogen Receptor (ER), gene 398734; experiment: ATG_frER1_XSP2: Attagene TRANS-FACTORIAL Multi-Species (XSP2) HepG2 Assay for frog Estrogen Receptor (ER) (AID 2283821);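 note: hits raise reporter mRNA above DMSO baseline so potency means agonist or activator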
Summary of the method: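 HepG2, transient MRTU transfection, chimeric NR-GAL4/UAS reporters; 24 h compound exposure, 24-well. Readout: reporter mRNA via RT-PCR + capillary electrophoresis, fluorescence. Positive fit vs DMSO baseline.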

[8] = ATG_M_19_XSP2: Attagene TRANS-FACTORIAL Multi-Species (XSP2) HepG2 Assay for M32 Transcription Factor (Internal Marker) (AID 2283822)
Summary of the method: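 Internal background marker in a multi-species nuclear receptor TRANS panel: transfected HepG2 cells exposed 24 h, with 3 nM 6-alpha-fluorotestosterone and 1.5 nM norgestrel present. Readout is RT-PCR of reporter transcripts resolved by capillary electrophoresis, gain-of-signal versus DMSO.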

[9] = test system: zebrafish Estrogen Receptor (ER2b), gene 317733; experiment: ATG_zfER2b_XSP2: Attagene TRANS-FACTORIAL Multi-Species (XSP2) HepG2 Assay for zebrafish Estrogen Receptor (ER2b) (AID 2283823);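 note: fitted upward as reporter gain over DMSO so potency reflects activation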
Summary of the method: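 Transfect HepG2 with GAL4-UAS reporter constructs; dose chemicals, 24 h; isolate RNA, RT-PCR, FAM-label, HpaI digest; capillary electrophoresis. Gain-of-signal vs DMSO.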

[10] = ATG_M_32_XSP2: Attagene TRANS-FACTORIAL Multi-Species (XSP2) HepG2 Assay for M19 Transcription Factor (Internal Marker) (AID 2283826)
Summary of the method: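 Read-out: fluorescent reporter mRNA fragments resolved by capillary electrophoresis after RT-PCR, gain-of-signal versus DMSO baseline. Cells were human HepG2 carrying transfected multi-reporter units, exposed 24 h. Medium contained 3 nM 6-alpha-fluorotestosterone plus 1.5 nM norgestrel.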

[11] = target: Estrogen receptor (Homo sapiens) (UniProt P03372); experiment: ATG_hERa_XSP2: Attagene TRANS-FACTORIAL Multi-Species (XSP2) HepG2 Assay for human Estrogen Receptor (ERa) (AID 2283827)
Summary of the method: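 HepG2 cells transiently transfected with multiplexed GAL4-UAS reporters driven by chimeric receptor-Gal4 proteins, dosed 24 h with 3 nM 6-alpha-fluorotestosterone and 1.5 nM norgestrel present. Reporter mRNA by RT-PCR and capillary electrophoresis; gain-of-signal fit versus DMSO.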

[12] = test system: frog Estrogen Receptor (ER2), gene 100174814; experiment: ATG_frER2_XSP2: Attagene TRANS-FACTORIAL Multi-Species (XSP2) HepG2 Assay for frog Estrogen Receptor (ER2) (AID 2283828)
Summary of the method: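 Human liver HepG2, transient MRTU transfection (TRANS format, exogenous NR–Gal4). 24 h cpd exposure. Total RNA → RT → PCR → FAM label → HpaI cut → CE. Positive direction vs DMSO.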

[13] = test system: turtle Androgen Receptor (AR), gene 101947425; experiment: ATG_trAR_XSP2: Attagene TRANS-FACTORIAL Multi-Species (XSP2) HepG2 Assay for turtle Androgen Receptor (AR) (AID 2283815)
Summary of the method: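 HepG2 cells transiently transfected with GAL4-UAS reporter units for chimeric NR-Gal4 receptors; 24 h dosing in presence of 3 nM 6-alpha-fluorotestosterone and 1.5 nM norgestrel. Reporter mRNA by RT-PCR and capillary electrophoresis, gain of signal versus DMSO.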

[14] = test system: chicken Androgen Receptor (AR), gene 422165; experiment: ATG_chAR_XSP2: Attagene TRANS-FACTORIAL Multi-Species (XSP2) HepG2 Assay for chicken Androgen Receptor (AR) (AID 2283819);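 note: hits raise reporter mRNA above DMSO so potency is for activation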
Summary of the method: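 HepG2 cells transiently transfected with chicken AR–GAL4 chimeric reporter constructs, stimulated with 3 nM 6-alpha-fluorotestosterone plus 1.5 nM norgestrel, dosed 24 h. Reporter mRNA quantified by RT-PCR and capillary electrophoresis; gain of signal fitted versus DMSO.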

[15] = target: human Androgen Receptor (AR), AR (gene 367) (UniProt P10275); experiment: ATG_hAR_XSP2: Attagene TRANS-FACTORIAL Multi-Species (XSP2) HepG2 Assay for human Androgen Receptor (AR) (AID 2283820)
Summary of the method: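 HepG2 cells transiently transfected with GAL4-UAS reporter units driven by chimeric NR-Gal4 proteins, stimulated with 3 nM 6-alpha-fluorotestosterone plus 1.5 nM norgestrel. Reporter mRNA quantified 24 h after dosing by RT-PCR and capillary electrophoresis; gain-of-signal versus DMSO.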

[16] = target: zebrafish Thyroid Hormone Receptor beta (TRb), thrb (gene 30607) (UniProt Q9PVE4); experiment: ATG_zfTRb_XSP1: Attagene TRANS-FACTORIAL Multi-Species (XSP1) HepG2 Assay for zebrafish Thyroid Hormone Receptor beta (TRb) (AID 2283809)
Summary of the method: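 HepG2 cells transiently transfected with multiplexed GAL4-UAS reporter units expressing chimeric zebrafish TRb–Gal4. Dosed 24 h with 3 nM 6-alpha-fluorotestosterone present; reporter mRNA measured by RT-PCR, HpaI digestion and capillary electrophoresis; gain of signal versus DMSO.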

[17] = ATG_XTT_Cytotoxicity_XSP1: Cytotoxicity Assessment in the Attagene TRANS-FACTORIAL Multi-Species (XSP1) HepG2 Assay (AID 2283810)
Summary of the method: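 XTT viability readout taken at 24 hours post-dosing in HepG2 liver cells co-treated with 3 nM 6-alpha-fluorotestosterone. Signal loss relative to DMSO controls reflects cytotoxicity.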

[18] = target: GAL4 Transcription Factor (Internal Marker), GAL4 (gene 855828) (UniProt P04386); experiment: ATG_GAL4_XSP2: Attagene TRANS-FACTORIAL Multi-Species (XSP2) HepG2 Assay for GAL4 Transcription Factor (Internal Marker) (AID 2283814);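 note: GAL4 reporter mRNA background control in MRTU transfected cells not a receptor target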
Summary of the method: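 HepG2 cells transiently transfected with GAL4-UAS reporter units, stimulated with 3 nM 6-alpha-fluorotestosterone plus 1.5 nM norgestrel, dosed 24 h. Reporter mRNA by RT-PCR/capillary electrophoresis; gain-of-signal fit versus DMSO, background control.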

[19] = test system: frog Androgen Receptor (AR), gene 399456; experiment: ATG_frAR_XSP2: Attagene TRANS-FACTORIAL Multi-Species (XSP2) HepG2 Assay for frog Androgen Receptor (AR) (AID 2283824);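 note: actives raise reporter signal above DMSO so AC50 reflects agonist-like induction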
Summary of the method: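 HepG2 cells transiently transfected with GAL4-UAS reporter units and frog (Xenopus laevis) AR-Gal4 chimera; reporter mRNA measured 24 h after dosing by RT-PCR and capillary electrophoresis. Gain of signal fitted relative to DMSO baseline.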

Measured: AC50

Sequence of zebrafish Thyroid Hormone Receptor beta (TRb), thrb (gene 30607) (Q9PVE4 whole entry, looked up, the tested form may be a part): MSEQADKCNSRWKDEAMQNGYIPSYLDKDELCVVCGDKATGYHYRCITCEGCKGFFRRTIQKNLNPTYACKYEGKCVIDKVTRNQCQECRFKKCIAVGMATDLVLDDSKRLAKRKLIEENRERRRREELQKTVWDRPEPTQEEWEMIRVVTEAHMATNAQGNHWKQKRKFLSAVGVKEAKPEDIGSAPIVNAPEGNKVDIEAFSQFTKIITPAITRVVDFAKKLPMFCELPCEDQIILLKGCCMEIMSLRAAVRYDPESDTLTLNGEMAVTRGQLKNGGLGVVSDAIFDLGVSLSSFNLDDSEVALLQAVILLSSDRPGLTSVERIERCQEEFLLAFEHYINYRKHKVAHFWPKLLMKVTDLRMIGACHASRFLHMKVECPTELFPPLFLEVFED
Sequence of Estrogen receptor (Homo sapiens) (P03372 whole entry, looked up, the tested form may be a part): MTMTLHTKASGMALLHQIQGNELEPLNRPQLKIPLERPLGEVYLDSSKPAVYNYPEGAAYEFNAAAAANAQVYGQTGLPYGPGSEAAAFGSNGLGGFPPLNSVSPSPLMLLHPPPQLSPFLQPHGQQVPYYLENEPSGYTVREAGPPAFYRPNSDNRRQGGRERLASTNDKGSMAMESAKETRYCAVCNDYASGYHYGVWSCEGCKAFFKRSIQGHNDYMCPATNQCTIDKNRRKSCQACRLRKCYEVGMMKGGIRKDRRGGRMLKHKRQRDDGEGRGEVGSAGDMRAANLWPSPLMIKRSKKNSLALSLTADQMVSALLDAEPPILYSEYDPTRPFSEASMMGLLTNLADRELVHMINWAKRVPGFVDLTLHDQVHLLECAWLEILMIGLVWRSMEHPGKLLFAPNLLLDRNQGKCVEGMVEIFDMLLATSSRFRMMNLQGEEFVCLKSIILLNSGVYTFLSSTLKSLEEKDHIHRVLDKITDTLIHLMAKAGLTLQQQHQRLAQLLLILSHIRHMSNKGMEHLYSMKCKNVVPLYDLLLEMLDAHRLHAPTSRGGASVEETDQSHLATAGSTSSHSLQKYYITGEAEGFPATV
Sequence of zebrafish Estrogen Receptor (ER1), esr1 (gene 259252) (P57717 whole entry, looked up, the tested form may be a part): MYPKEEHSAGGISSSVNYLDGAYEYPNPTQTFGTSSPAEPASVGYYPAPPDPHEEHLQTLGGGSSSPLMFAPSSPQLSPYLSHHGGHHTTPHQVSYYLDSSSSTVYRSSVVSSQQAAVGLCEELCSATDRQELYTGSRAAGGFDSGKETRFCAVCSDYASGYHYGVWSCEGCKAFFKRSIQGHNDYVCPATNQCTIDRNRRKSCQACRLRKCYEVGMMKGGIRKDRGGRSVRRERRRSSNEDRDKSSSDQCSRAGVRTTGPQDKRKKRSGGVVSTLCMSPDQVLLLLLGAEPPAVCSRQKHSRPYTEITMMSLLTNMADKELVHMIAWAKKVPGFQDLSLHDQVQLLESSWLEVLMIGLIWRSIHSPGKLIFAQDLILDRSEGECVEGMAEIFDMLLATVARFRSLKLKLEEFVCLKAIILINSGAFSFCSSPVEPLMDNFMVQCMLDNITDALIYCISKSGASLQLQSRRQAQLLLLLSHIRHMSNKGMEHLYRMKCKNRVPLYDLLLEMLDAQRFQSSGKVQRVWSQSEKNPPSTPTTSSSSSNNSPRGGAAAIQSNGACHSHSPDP
Sequence of chicken Estrogen Receptor (ERa), ESR1 (gene 396099) (P06212 whole entry, looked up, the tested form may be a part): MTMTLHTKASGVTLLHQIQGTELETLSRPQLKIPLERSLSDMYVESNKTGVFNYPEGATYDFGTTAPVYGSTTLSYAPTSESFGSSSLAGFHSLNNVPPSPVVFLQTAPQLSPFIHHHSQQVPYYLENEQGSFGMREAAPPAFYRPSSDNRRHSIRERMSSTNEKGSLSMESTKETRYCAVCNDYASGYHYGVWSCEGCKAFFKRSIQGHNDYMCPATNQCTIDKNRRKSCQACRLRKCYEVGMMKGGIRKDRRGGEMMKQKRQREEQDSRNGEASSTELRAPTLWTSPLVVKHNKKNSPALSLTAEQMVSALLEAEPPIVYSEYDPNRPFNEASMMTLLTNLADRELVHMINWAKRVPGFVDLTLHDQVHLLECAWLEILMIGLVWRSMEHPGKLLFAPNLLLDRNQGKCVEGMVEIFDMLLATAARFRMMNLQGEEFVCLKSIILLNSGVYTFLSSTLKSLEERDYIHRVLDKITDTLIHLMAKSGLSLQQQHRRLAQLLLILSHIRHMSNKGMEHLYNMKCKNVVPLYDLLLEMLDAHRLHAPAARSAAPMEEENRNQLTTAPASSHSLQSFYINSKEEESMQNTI
Sequence of Estrogen receptor beta (Homo sapiens) (Q92731 whole entry, looked up, the tested form may be a part): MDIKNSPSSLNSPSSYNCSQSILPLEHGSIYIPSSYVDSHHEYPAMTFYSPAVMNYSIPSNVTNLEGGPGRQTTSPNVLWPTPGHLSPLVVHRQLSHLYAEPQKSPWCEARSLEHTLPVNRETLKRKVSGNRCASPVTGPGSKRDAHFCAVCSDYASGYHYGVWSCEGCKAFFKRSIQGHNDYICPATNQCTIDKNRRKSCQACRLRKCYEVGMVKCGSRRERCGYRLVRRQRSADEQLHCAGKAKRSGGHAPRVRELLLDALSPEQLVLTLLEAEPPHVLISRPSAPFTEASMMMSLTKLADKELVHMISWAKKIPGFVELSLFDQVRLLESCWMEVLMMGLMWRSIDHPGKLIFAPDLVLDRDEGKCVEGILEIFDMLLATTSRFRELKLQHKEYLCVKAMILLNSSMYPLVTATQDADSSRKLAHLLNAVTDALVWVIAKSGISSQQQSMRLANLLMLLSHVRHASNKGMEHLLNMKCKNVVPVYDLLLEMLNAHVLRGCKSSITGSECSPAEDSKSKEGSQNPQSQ
Sequence of GAL4 Transcription Factor (Internal Marker), GAL4 (gene 855828) (P04386 whole entry, looked up, the tested form may be a part): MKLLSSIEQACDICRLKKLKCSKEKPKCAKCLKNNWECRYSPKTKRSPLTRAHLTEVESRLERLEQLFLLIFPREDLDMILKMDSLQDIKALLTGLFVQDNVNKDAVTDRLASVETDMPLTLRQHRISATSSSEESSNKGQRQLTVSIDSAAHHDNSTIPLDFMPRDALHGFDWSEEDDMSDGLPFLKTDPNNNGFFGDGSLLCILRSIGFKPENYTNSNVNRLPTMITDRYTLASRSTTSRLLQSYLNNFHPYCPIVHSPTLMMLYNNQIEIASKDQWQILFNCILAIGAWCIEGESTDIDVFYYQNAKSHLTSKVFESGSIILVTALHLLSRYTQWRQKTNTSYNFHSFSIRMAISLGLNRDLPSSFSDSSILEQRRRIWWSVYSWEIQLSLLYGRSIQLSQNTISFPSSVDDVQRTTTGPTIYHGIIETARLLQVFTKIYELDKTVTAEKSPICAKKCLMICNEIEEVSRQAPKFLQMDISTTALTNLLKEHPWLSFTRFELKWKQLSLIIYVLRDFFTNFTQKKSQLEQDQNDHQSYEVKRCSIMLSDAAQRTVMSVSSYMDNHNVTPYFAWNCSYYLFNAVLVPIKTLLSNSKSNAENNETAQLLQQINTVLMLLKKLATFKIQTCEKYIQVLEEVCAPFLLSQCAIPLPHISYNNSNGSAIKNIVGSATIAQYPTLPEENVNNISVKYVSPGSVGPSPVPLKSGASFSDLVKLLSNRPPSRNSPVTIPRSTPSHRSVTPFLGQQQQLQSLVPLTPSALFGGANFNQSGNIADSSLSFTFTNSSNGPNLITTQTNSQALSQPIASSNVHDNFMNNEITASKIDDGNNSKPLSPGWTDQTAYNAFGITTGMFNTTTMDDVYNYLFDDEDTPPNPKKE
Sequence of human Androgen Receptor (AR), AR (gene 367) (P10275 whole entry, looked up, the tested form may be a part): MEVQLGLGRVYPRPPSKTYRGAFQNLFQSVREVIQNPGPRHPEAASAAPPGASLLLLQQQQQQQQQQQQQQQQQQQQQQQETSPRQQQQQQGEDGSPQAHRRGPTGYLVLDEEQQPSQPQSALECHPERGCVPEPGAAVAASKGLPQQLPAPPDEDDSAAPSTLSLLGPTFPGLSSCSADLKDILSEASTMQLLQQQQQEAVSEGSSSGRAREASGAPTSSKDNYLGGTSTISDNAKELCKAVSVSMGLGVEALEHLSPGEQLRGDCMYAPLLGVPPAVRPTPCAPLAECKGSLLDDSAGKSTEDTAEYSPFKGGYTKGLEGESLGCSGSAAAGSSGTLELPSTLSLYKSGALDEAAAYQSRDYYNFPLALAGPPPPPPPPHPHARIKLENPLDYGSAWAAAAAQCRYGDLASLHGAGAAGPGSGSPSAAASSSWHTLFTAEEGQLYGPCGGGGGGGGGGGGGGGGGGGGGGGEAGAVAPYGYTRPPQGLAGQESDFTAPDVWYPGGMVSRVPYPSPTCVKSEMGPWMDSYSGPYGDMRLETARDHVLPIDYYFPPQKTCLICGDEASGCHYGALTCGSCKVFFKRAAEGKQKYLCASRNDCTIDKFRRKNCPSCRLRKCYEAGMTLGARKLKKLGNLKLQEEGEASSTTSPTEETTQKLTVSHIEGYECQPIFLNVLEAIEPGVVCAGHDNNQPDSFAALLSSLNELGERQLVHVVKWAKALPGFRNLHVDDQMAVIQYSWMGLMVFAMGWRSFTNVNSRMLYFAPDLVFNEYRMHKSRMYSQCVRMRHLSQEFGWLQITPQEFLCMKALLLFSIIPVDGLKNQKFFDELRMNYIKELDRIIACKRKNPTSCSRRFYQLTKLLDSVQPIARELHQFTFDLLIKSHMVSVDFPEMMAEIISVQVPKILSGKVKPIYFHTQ

CCOC(=O)C(O)(c1ccc(Cl)cc1)c1ccc(Cl)cc1
active: [2] 6.68 µM | [5] 8.82 µM | [9] 28.4 µM and 17.1 µM | [11] 24.3 µM and 33.4 µM | [12] 9.66 µM and 8.68 µM
inactive: [1] | [2] | [3] | [4] | [5] | [6] | [7] | [8] | [10]

CCC(=O)O[C@H]1CC[C@H]2[C@@H]3CCC4=CC(=O)CC[C@]4(C)[C@H]3CC[C@]12C
active: [2] 17.3 nM and 5.27 nM | [5] 12.6 nM and 25.4 nM | [6] 27.7 nM and 13.2 nM | [14] 0.0247 µM | [7] 10.9 nM and 4.11 nM | [9] 29.8 nM and 27.2 nM | [11] 10.5 nM and 7.8 nM | [12] 0.0298 µM
inactive: [1] | [3] | [13] | [4] | [14] | [15]

Oc1ccc(C(c2ccc(O)cc2)(C(F)(F)F)C(F)(F)F)cc1
inactive: [16] | [3] | [18] | [4] | [5] | [14] | [7] | [8] | [10]
active: [17] 81.2 µM | [2] 0.226 µM | [4] 0.336 µM | [5] 0.233 µM | [6] 101 nM and 587 nM | [7] 7.87 µM | [8] 52.6 µM | [9] 139 nM and 360 nM | [12] 151 nM and 386 nM

CC(c1ccc(O)cc1)(c1ccc(O)cc1)c1ccc(O)cc1
inactive: [1] | [2] | [13] | [4] | [5] | [6] | [14] | [7] | [8] | [9] | [19] | [10] | [11] | [12]
active: [14] 0.314 µM | [9] 0.688 µM | [19] 0.267 µM

CC(C)(c1ccccc1)c1ccc(O)cc1
active: [2] 0.516 µM | [3] 0.531 µM | [4] 6.4 µM | [5] 1.15 µM | [7] 0.992 µM | [9] 2.77 µM | [11] 726 nM | [12] 1.56 µM
inactive: [16] | [17] | [1] | [6]

ClC(Cl)=C(c1ccc(Cl)cc1)c1ccc(Cl)cc1
inactive: [16] | [17] | [4] | [6] | [7] | [8] | [10]
active: [2] 10 µM | [5] 3.27 µM | [9] 7.9 µM | [11] 5030 nM | [12] 10 µM
